CHRM1 agonist: agonists of human M1 muscarinic receptor; activation, % at 3 µM; AID 588814; hit rate 0.33% among 360,000; CHO-K1 hM1, Fluo-8 calcium fluorescence, agonist mode; 0% DMSO, 100% acetylcholine EC100;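 active means activation above the run's mean compound activation plus 3 SD, cut at about 16% in these data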;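 further: peak over basal fluorescence ratio within a 140 s kinetic read after compound addition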
Target sequence (P11229 whole entry, looked up): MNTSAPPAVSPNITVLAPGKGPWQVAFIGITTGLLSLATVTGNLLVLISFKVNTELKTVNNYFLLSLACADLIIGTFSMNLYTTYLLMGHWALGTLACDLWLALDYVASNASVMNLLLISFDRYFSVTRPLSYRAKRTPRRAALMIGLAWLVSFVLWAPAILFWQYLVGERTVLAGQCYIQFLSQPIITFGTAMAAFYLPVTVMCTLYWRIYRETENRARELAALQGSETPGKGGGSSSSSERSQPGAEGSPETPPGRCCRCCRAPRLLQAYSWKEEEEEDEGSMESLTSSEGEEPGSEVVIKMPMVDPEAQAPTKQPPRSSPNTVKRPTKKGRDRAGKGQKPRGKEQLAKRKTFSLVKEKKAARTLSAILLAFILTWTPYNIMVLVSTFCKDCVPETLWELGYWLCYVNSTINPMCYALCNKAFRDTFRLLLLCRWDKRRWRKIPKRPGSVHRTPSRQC
M1 PAM: positive allosteric modulators of human M1 muscarinic receptor. P11229. CHO-K1 hM1, Fluo-8 calcium fluorescence, ACh EC20; 0% = ACh EC20, 100% = maximal ACh. activation, % at 3 µM. hit rate 0.088% among 360,000; in the data active means activation above about 19%, passing the limit was not always enough
CHO-K1 Ca ag: nonselective activator or artifact in parental CHO-K1 cells. Fluo-8 calcium fluorescence; scaled to maximal ATP response, vehicle zero. activation, % at 3 µM. hit rate 0.48% among 360,000; in the data active means activation above about 15%;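 further: untransfected CHO-K1 host cells lacking M1 receptor as counterscreen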
CHRM1 antagonist: antagonists of human M1 muscarinic receptor; P11229; CHO-K1 hM1, Fluo-8 calcium fluorescence, ACh EC80 antagonist; inhibition, % at 3 µM; hit rate 1.3% among 360,000; AID 588852;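 active means percent inhibition above its own plate's cutoff, namely the mean of that plate's compound wells plus 3 SD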;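 further: peak over basal fluorescence ratio during 140 s after agonist addition; 0% = ACh EC80 plus DMSO and 100% = DMSO alone without agonist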
CHO-K1 Ca antag: nonselective inhibitor or artifact in parental CHO-K1 cells; AID 602250; hit rate 0.6% among 360,000; inhibition, % at 3 µM; ATP-induced calcium, Fluo-8 fluorescence;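 active means inhibition above a per-plate cutoff, the plate's mean sample inhibition plus 3 SD, cut at about 24% in these data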;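 further: 0% = DMSO plus EC80 ATP and 100% = DMSO alone without ATP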
CHO-K1 Ca PAM: counter-screen for M1 PAMs: effect in parental CHO-K1 cells. activation, % at 3 µM. hit rate 0.02% among 360,000. ATP EC20, Fluo-8 calcium fluorescence; 0% at ATP EC20, 100% at ATP max;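 active means activation above the run cutoff, the mean activation of all test compounds plus 3 SD, cut at about 40% in these data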;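 further: peak over basal fluorescence ratio in a 140 s read after ATP addition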
* = called active by the depositor. Sampled rows, rich in hits. Any-hit rate of the full collection: about 2.3%.

SMILES	CHRM1 agonist	M1 PAM	CHO-K1 Ca ag	CHRM1 antagonist	CHO-K1 Ca antag	CHO-K1 Ca PAM
O=C(c1cccc2c1-c1ccccc1/C2=N/O)N1CCCCC1	-2	5	0	-10	25*	-7
COc1ccc(CCC(=O)NCC23CC4CC(CC(C4)C2)C3)cc1	-4	-6	0	7	14	3
Cc1occc(=O)c1OC(=O)Nc1ccc(Cl)c(Cl)c1	2	-15	12	26	29*	6
CCCc1ccc2oc(C(=O)N3CCN(c4cnccn4)CC3)c(C)c2c1	8	15	3	7	-6	16
Cc1ccc(/C=N/NC(=O)c2nnn(-c3nonc3N)c2-c2ccccc2)o1	9	3	22*	-5	-9	20
COc1ccc(-c2[nH]ncc2/C=N\NC(=O)c2ccc(Br)o2)cc1OC	-5	3	1	1	4	17
COc1cccc(CNS(=O)(=O)c2c(C)nc3sccn3c2=O)c1	2	0	2	-3	2	1
Cc1ccccc1NC(=O)N1CCCC(c2nc(-c3ccc(C(C)C)cc3)no2)C1 (stereo not drawn)	-2	-5	17*	13	7	1
COc1ccc(C2(c3ccc(OC)cc3)NC(=O)N(CC(=O)NC3(C#N)CCCCC3)C2=O)cc1	-3	-3	1	22	-14	7
CSc1ccc(/C=C(\C(=O)O)c2ccc(S(=O)(=O)N3CCCC3)s2)cc1	0	8	0	-1	-10	11
Cn1c(=O)c2c(nc(NCc3ccco3)n2C/C=C/c2ccccc2)n(C)c1=O	0	-10	2	32*	-3	15
Cc1cc(C)nc(/N=C(\N)Nc2ccc(SC(F)F)cc2)n1	19*	-28	30*	31	15	-18
N#C/C(=C\c1ccc(N2CCOCC2)o1)C(=O)Nc1ccc(O)cc1	10	-6	16*	9	5	3
Cc1cc(-c2ccc(C)c(S(=O)(=O)Nc3cc(C)on3)c2)on1	-2	14	0	-24	-10	24
Cc1ccccc1S(=O)(=O)Cc1ccc(C(=O)N(C)C2CCCCC2)o1	-2	-1	3	-1	0	-9
C=CCNC(=O)c1c(N)n(-c2ccc3c(c2)OCO3)c2nc3ccccc3nc12	-12	-25	1	69*	-15	7
O=C(c1ccccc1)c1ccc2nc(-c3ccc(NC(=O)c4ccccc4Br)cc3)[nH]c2c1	-4	-3	5	11	9	19
COc1ccc(C(=O)N2CCOC2CNC(=O)C(=O)NCc2ccccn2)cc1 (stereo not drawn)	-3	9	0	-10	-8	16
Cc1cc(C)n(-c2ccccc2C#N)n1	4	-1	5	4	25*	-16
Cc1cc(C)c(S(N)(=O)=O)c(C)c1N(C)S(=O)(=O)c1ccc(Cl)cc1	0	-13	1	40*	16	-20
Nc1ccc(C(=O)N2CCN(S(=O)(=O)c3ccc(Cl)s3)CC2)cc1[N+](=O)[O-]	1	6	1	-23	-1	-17
CCOc1ccc(Nc2cc(Nc3ccccc3OCC)nc(C=C(C#N)C#N)n2)cc1	-4	2	16*	4	-3	4
Cc1ccccc1C(=O)Oc1cc(N)n(S(C)(=O)=O)n1	-5	7	-1	-4	24*	-15
CCC(=O)N1CCc2cc(S(=O)(=O)CCC(=O)NCc3cccc(OC)c3)ccc21	-4	3	1	51*	-18	2
CC(C)N(C(=O)COC(=O)c1cccc(S(=O)(=O)N2CC3(C)CC2CC(C)(C)C3)c1)C(C)C (stereo not drawn)	-5	-10	-1	10	-1	-9
SMILES	CHRM1 agonist	M1 PAM	CHO-K1 Ca ag	CHRM1 antagonist	CHO-K1 Ca antag	CHO-K1 Ca PAM
CN(c1ccccc1)S(=O)(=O)c1cccc(NC(=O)c2ccncc2)c1	3	-11	15*	23	4	-1
O=C(O)CC(NS(=O)(=O)Cc1ccccc1)c1cccc([N+](=O)[O-])c1 (stereo not drawn)	-2	8	1	-8	-12	8
CSc1ccc(CN2CCC(Oc3cccc(C(=O)N4CCCC4)c3)CC2)cc1	-6	-23	2	75*	2	-1
Cc1cccc(C)c1NC(=O)C(C)N1CCCCC1 (stereo not drawn)	-3	1	1	-2	0	-4
CC(C)(C)C(=O)NC(=S)NNC(=O)C(c1ccccc1)c1ccccc1	114*	-24	107*	91*	47*	-32
CC(C)CCNC(=S)Nc1ccc([N+](=O)[O-])cc1	-3	-16	13	18	29*	-12
